TDP1 cell CPT – DT40-hTDP1 cell growth loss with CPT. AID 686979. chicken DT40 Tdp1-/-;hTDP1 cells + 20 nM CPT, ATP luminescence, 48 h. 420,000 compounds, 12% hits. Potency, µM (series often up to 46.2 µM), usual class: inhibitors; further: nearly all actives have a fitted effect of over 55% in size
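Chicken DT40 Tdp1-/- cells stably complemented with human TDP1 were seeded at 400 cells/well in medium containing 20 nM camptothecin, exposed to pin-transferred compounds, and grown at 37 °C for at least 48 hr. Viability was read as ATP luminescence.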
ClpP mod – qHTS Assay for Activators of ClpP. Potency, µM (doses to about 57.5 µM). AID 651965, 2013. 340,000 compounds, 1.9% hits. purified B. subtilis ClpP, FRET peptide cleavage, 20 min; active means well fitted falling curve with a large enough effect; inconclusive means small, poorly fitted or top-dose-only effect; inactive means no such curve, though single readings can be large or run the other way; further: the source files actives as falling curves though it sought activators and does not explain the sign; nearly all actives have a fitted effect of over 65% in size
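FRET quenching reversal measured ClpP activation: 10 microg/mL B. subtilis ClpP at pH 8 with the FRET-FV decapeptide, read at 430 nm after 320 nm excitation. The 20-min minus 0-min signal was scaled between DMSO/no-enzyme wells and ADEP (5.8 microM final).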
TDP1 cell noCPT – qHTS for Inhibitors of human tyrosyl-DNA phosphodiesterase 1 (TDP1): qHTS in cells in absence of CPT; AID 686978, 2013; Potency, µM (titrated, usually from 46.2 µM), hits mostly inhibitors; DT40 Tdp1-/- hTDP1 cells, no CPT, ATP luminescence, 48 h; 420,000 compounds, 15% hits; further: nearly all actives have a fitted effect of over 55% in size
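Chicken DT40 Tdp1-/- cells complemented with human TDP1, screened without camptothecin (DMSO vehicle only), 400 cells/well. Compounds pin-transferred, cells incubated at 37 °C for at least 48 hr. Growth read as ATP-dependent luminescence (CellTiter-Glo, 30 min at RT).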
TDP1 block – TDP1 (human) enzyme inhibition. recombinant TDP1, AlphaScreen DNA substrate cleavage. Q9NUW8. 350,000 compounds, 0.28% hits. AID 485290. Potency, µM (series often up to 130 µM), most hits filed as inhibitors; further: nearly all actives have a fitted effect of over 40% in size
Target sequence (Q9NUW8 whole entry, looked up): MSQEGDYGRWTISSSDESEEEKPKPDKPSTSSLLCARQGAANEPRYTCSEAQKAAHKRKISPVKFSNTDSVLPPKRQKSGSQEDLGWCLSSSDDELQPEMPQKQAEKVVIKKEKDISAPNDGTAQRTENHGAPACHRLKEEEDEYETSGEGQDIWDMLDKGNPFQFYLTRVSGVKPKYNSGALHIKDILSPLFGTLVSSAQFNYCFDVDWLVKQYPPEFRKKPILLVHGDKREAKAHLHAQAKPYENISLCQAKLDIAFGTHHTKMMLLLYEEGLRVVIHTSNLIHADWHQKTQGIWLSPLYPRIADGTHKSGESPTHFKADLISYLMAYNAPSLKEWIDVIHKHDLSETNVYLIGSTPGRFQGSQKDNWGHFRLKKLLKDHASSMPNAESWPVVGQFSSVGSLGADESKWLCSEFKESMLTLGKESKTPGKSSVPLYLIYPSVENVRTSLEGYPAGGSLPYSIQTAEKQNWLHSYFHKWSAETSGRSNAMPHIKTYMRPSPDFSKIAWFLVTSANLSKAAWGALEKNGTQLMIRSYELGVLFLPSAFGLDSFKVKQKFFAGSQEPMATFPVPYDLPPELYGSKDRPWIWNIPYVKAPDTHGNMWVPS
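Compounds were preincubated with Tdp1 (1 nM final) for 15 min at room temperature before substrate (15 nM final) started a 5 min reaction; beads (10 ug/ml final) were then added for 10 min before AlphaScreen detection.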
Hits are given with their value; 0 = inactive; ? = inconclusive; - = not tested or not shown; [ ] = another dose, or the depositor's remark. Rows were chosen to be rich in hits. Some 17% of all compounds tested hit in one or more screens of this group. Unless noted, the call rests on the fitted dose curve; in most records, active means well fitted curve in the direction sought with a large enough effect; inconclusive means small, poorly fitted or top-dose-only effect, or another doubt; inactive means no such curve, though single readings can be large; an effect the other way counts as inactive or inconclusive.

SMILES | TDP1 cell CPT | ClpP mod | TDP1 cell noCPT | TDP1 block
COc1ccccc1N=Nc1ccc(O)c2ncccc12 | 2.9µM | 0 | 2.9µM | -
O=C(CCNC(=O)c1ccccc1)NNC(=O)c1ccccc1Br | 0 | 0 | 0 | 0
CC(C)[C@H]1COCCS(=O)(=O)N1Cc1cccc(Cl)c1 | ? | 0 | 11µM | -
O=S(=O)(O)O | 0 | - | 0 | 0
CC(C(=O)Nc1ccccc1-c1ccccc1)N1CCN(C(=O)c2ccccc2)CC1 (configuration not stated) | ? | - | 26µM | 0
COc1ccc(-c2cc(C(=O)N3CCN(C(c4ccccc4)c4ccccc4)CC3)no2)cc1 | 23µM | 0 | ? | 0
O=C(Nc1cccc(F)c1)N1CCc2nc(NCc3cccc(Oc4ccccc4)c3)ncc2C1 | ? | 0 | 15µM | -
O=C(Cn1nc(CNc2ccc(Cl)cc2)[n+]2c1CCCCC2)c1ccc(Br)cc1 | 23.1µM | 0 | ? | 0
CCN(CC1CCCN(CCc2cccc(OC)c2)C1)C(=O)C=C(C)C (configuration not stated) | 0 | 0 | 0 | -
Cc1cc(C)cc(N(CCC(=O)Nc2nnc(C)s2)S(=O)(=O)c2ccc(Cl)cc2)c1 | ? | 0 | 23µM | 0
Cc1nc(NC(=O)C(C)(C)C)sc1-c1nc(N)sc1-n1cc(-c2ccccc2)nn1 | 0 | 0 | 0 | -
COCCNC(=O)C1(C)CCCN(C(=O)COc2ccccc2)C1 (configuration not stated) | 21µM | 0 | 1.8µM | -
Cc1ccccc1CN1[C@H](C)[C@H](c2ccccc2)OCCS1(=O)=O | ? | 0 | 13µM | -
COc1ccc(CN(C)c2ccc(-c3nc(C)no3)cc2[N+](=O)[O-])cc1 | 10.3µM | 0 | 8.2µM | 0
COc1ccccc1C(=O)Nc1ccc2oc(-c3ccc(F)cc3)nc2c1 | 18µM | 20µM | ? | 0
CCC1CN(C(=O)N2CCC(C(=O)NCc3ccccc3F)CC2)c2ccccc2O1 (configuration not stated) | ? | 0 | 15µM | 0
O=C(Nc1ccc(OCC(=O)N2CCC(Cc3ccccc3)CC2)cc1)c1ccco1 | 20.6µM | 0 | 29.1µM | 0
CCOC(=O)[C@]12CCC=C1N(Cc1ccccc1)C(=O)[C@H](CC(=O)NCC13CC4CC(CC(C4)C1)C3)C2 | ? | 0 | ? | -
C[C@@H]1Cc2[nH][nH]c(=O)c2[C@H](c2ccc(Cl)cc2)O1 | 0 | 0 | 0 | -
CC(C)(C)n1nnnc1C(c1cccs1)N1CCN(Cc2ccc3c(c2)OCO3)CC1 (configuration not stated) | 0 | 0 | ? | 0
C/C(=N\NC(=O)Cc1ccccc1)c1ccc(Br)s1 | 0 | 0 | 0 | 0
CCN1c2ccccc2-c2nc(SCC(=O)Nc3cccc(C)c3C)ncc2S1(=O)=O | ? | 0 | 20.6µM | 0
CN(c1ccccc1)C1CCCCC1NS(=O)(=O)c1ccc(Cl)cc1 (configuration not stated) | ? | 0 | 23.1µM | 0
CONC(=O)C[C@@H](C#N)NC(=O)[C@@H]1CCCN1C(=O)[C@@H](NC(=O)c1ccc(N)c(Cl)c1)C(C)(C)C | - | - | - | 0
COCCn1c(C)cc(C2=NNC(=Nc3ccccc3)SC2)c1C | 22.4µM | 0 | 15.8µM | 0
SMILES | TDP1 cell CPT | ClpP mod | TDP1 cell noCPT | TDP1 block
CC(C)C[C@H]1CNC(=S)N1C[C@H]1CCCN1C[C@H](Cc1ccccc1)N1C[C@H](CC(C)C)N(CCc2ccccc2)C1=S | 13µM | 0 | 16.4µM | -
Cc1cc(=O)c2c(O)c3c(O)cc(O)c4c5c(O)cc(O)c6c(O)c7c(=O)cc(C)c8c1c2c(c34)c(c65)c78 | 16µM | - | 8.2µM | 0
Cc1ccc(C)[n+](CC(=O)c2ccc(-c3ccccc3)cc2)c1 | 2.6µM | - | 1.8µM | 0
O=c1c2ccccc2n2c(-c3ccccc3F)nnc2n1CCc1ccccc1 | ? | 0 | 18.4µM | 0
COc1ccc(NS(=O)(=O)c2cccc(C(=O)N/N=C/c3c(F)c(F)c(F)c(F)c3F)c2)cc1 | 20.6µM | 0 | 23.1µM | -
CCc1nn(CC(=O)N2CCN(c3cccc(OC)c3)CC2)c(=O)c2cc3occc3n12 | 0 | 0 | 0 | 0
N#CC1=C(N)Oc2n[nH]c(-c3cccnc3)c2C1c1ccc([N+](=O)[O-])o1 (configuration not stated) | 3.7µM | 0 | 2.9µM | 0
COc1cc(NC(=O)CCc2nnc3ccc(N4CCOCC4)nn23)cc(OC)c1OC | 0 | 0 | 0 | 0
O=C(CCC(=O)N1CCOCC1)Nc1ccc(Cl)c(Cl)c1 | 0 | 0 | 0 | 0
Cc1ccc(NC(=O)CC2Sc3ccccc3NC2=O)c(C)c1 (configuration not stated) | ? | 0 | 23µM | 0[12.3 µM]
CCN(CC)C(=O)C1=C(C)N(Cc2ccc(OC)cc2)C(=O)C(CC(=O)NC(c2ccccc2)c2ccccc2)C1 (configuration not stated) | 0 | 0 | ? | -
COc1cccc(CC(=O)Nc2nc(C)cs2)c1 | 0 | 0 | 0 | 0
O=C(O)CCc1ccc(-c2ccccc2)n1Cc1ccco1 | 0 | 28µM | 0 | 0
COc1cc(/C=N/Nc2ccccc2[N+](=O)[O-])cc(OC)c1O | ? | - | 6.5µM | 0
CCOc1ccc(NS(=O)(=O)c2ccc3c(c2)CCN3C(=O)C2CCC2)cc1 | ? | 0 | ? | 0
On1onc2c3cc(-c4ccccc4)nc3ccc21 | 2.91µM | 0 | 5.17µM | 0
CCN(CC)C(=O)Cn1c(SCC(=O)Nc2ccc(C)c(C)c2)nc2ccccc21 | ? | 0 | ? | 0
O=C(CCNC(=O)c1ccc([N+](=O)[O-])cc1)NCc1cccs1 | 0 | 0 | 0 | 0
O=C(Nc1ccc(Cl)cc1)c1cccc(S(=O)(=O)Nc2ccccn2)c1 | 0 | 0 | 0 | 0
COc1ccc(/C=C(/C#N)C(=O)Nc2cccnc2)cc1OC | 0 | 0 | 0 | 0
O=C(NCCc1ccc(Cl)cc1)c1nnc(Cc2ccc(Cl)cc2Cl)o1 | 0 | 0 | 0 | 0
O=C1Nc2ccccc2N=C(c2ccc3c(c2)OCO3)C1N(C(=O)c1ccnc2ccccc12)c1ccccc1 (configuration not stated) | 21µM | 0 | 18µM | -
Cc1cc(C(O)c2ncc(-c3cccc(F)c3)[nH]2)ccc1F (configuration not stated) | 0 | 0 | 0 | -
COc1cccc(NC(=O)c2ccc3c(c2)OCO3)c1 | 0 | 0 | 0 | 0
Cc1ccccc1-c1csc(C(O)c2ccc(F)c(F)c2)n1 (configuration not stated) | ? | 0 | ? | -
CC1Cc2cc(S(=O)(=O)CCC(=O)NCc3ccccc3Cl)ccc2N1C(=O)C1CC1 (configuration not stated) | 7.3µM | 0 | 7.3µM | 0
Cc1ccc(-n2ncc(C(=O)NCCc3c[nH]c4ccccc34)c2C2CCN(C(=O)OC(C)(C)C)CC2)cc1C | 16.4µM | 0 | ? | 0

High-throughput results deposited in PubChem by National Center for Advancing Translational Sciences (NCATS).
